Compound activity: PubChem, several laboratories
CYP2C19 inhib: blocks human cytochrome P450 2C19. CYP2C19 Supersomes, luciferin-H EGE luminescence, 30 min. inhibition, % at 5 µM. hit rate 21% among 96,000. P33261;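 active = CYP2C19 inhibition above a set limit at 5 µM in the primary screen, cut at about 50% in these data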;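 note: plate controls were negative control wells for no effect and 2.5 mM tranylcypromine positive control for full effect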
CYP2C9 inh: inhibitors of human CYP2C9; P11712; CYP2C9 Supersomes, luciferin-H conversion, luminescence; inhibition, % at 5 µM; hit rate 20% among 96,000; AID 777;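 active = blocking of liver enzyme CYP2C9 beyond about 50% at 5 µM, limit read from the data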
Target sequence (P11712 whole entry, looked up): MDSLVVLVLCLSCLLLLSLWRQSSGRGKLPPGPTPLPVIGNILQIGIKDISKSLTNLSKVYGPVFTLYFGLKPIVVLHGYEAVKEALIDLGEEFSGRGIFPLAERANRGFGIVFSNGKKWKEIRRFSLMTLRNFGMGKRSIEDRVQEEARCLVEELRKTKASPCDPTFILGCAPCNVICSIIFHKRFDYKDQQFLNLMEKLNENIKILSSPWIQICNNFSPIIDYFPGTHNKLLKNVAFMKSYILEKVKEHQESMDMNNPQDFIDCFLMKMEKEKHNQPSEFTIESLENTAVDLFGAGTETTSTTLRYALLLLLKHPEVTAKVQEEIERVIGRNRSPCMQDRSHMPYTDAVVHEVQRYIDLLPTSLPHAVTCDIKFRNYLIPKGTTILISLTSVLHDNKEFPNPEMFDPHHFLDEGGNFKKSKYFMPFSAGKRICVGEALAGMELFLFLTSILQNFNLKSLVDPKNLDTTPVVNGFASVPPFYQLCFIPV
Cav3 T inh: blocks human Cav3.2 T-type calcium channel | hit rate 4% among 100,000 | B-score at 10 µM | Cav3.2-expressing cells, Fluo-4 calcium fluorescence FDSS; stronger effect = lower value;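 active = single-dose well whose peak fluorescence ratio is a statistical outlier from its plate by either plate-standardised score or position-corrected B-score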
CYP2C19 activ: increases human CYP2C19 enzyme activity; recombinant CYP2C19, luciferin-H EGE luminescence; stronger effect = higher value; 0 = fully inhibited enzyme, 1 = untreated enzyme; activation factor at 5 µM; 96,000 tested, under 10 active; AID 1025;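 active = activation factor of at least 2 at 5 µM in the primary screen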;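 note: 0 = wells with 2.5 mM tranylcypromine and 1 = vehicle-only wells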
CYP2C9 act: activators of human CYP2C9. AID 1024. recombinant CYP2C9, luciferin-H conversion, luminescence; stronger effect = higher value; factor 1 = untreated enzyme, 0 = blocked. activation factor at 5 µM. P11712. hit rate 1.4% among 96,000;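 active = activation factor of 2 or more for CYP2C9 at a 5 µM dose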;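 note: 0 = sulfaphenazole-blocked wells and 1 = vehicle-only wells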
* hit, by the source's call. Rows were chosen to be rich in hits. Some 27% of all compounds tested hit in one or more screens of this group.

C#CCNc1nc(CC)nc2c1nnn2Cc1ccccc1F was read as CYP2C19 inhib 51.5*, CYP2C9 inh 10.3, Cav3 T inh -0.578, CYP2C19 activ 0.5 and CYP2C9 act 0.9.
COc1ccc(Cl)cc1NC(=O)CSc1nnc(Cn2c(=O)sc3ccccc32)n1C was read as Cav3 T inh -0.336.
Screening Clc1ccccc1OCc1nc(-c2ccccn2)no1 returned CYP2C19 inhib 84.7*, CYP2C9 inh 22.3, CYP2C19 activ 0.2 and CYP2C9 act 0.8.
Screening CCn1c(CNc2nc3ccccc3n2C(C)C)nc2ccccc21 returned CYP2C19 inhib 82.0*, CYP2C9 inh 82.3*, Cav3 T inh -3.92, CYP2C19 activ 0.2 and CYP2C9 act 0.2.
Screening C#CCOCCOCCOCCNc1nc(N2CCN(C(=O)Cn3cc(CC(C)O)nn3)CC2)nc(N2CCN(C(=O)[C@H](C)n3cc(CCCN=C(N)N)nn3)CC2)n1 (some centres undefined) returned Cav3 T inh 0.584.
Screening O=C(CS(=O)(=O)Cc1ccccc1)N1CCN(c2cccc(C(F)(F)F)c2)CC1 returned CYP2C19 inhib 56.7*, CYP2C9 inh 12.2, Cav3 T inh -4.32*, CYP2C19 activ 0.4 and CYP2C9 act 0.9.
`O=C(CSc1cn(CCNC(=O)c2cccs2)c2ccccc12)NC1CCCC1` gave CYP2C19 inhib 68.6*, CYP2C9 inh 82.4*, Cav3 T inh -0.29, CYP2C19 activ 0.3 and CYP2C9 act 0.2.
Screening O=C(NCCO)c1scc2c1OCCO2 returned CYP2C19 inhib -7.9, CYP2C9 inh -17.0, Cav3 T inh -1.06, CYP2C19 activ 1.1 and CYP2C9 act 1.2.
`CCOC(=O)/C=C1\SCC(=O)N1Cc1ccc(Br)cc1` gave Cav3 T inh -2.2.
Screening CC(=O)OC(C(=O)NCc1ccc(F)cc1)c1ccccn1 (centres undefined) returned CYP2C19 inhib -7.5, CYP2C9 inh -16.9, Cav3 T inh 0.892, CYP2C19 activ 1.1 and CYP2C9 act 1.2.
Cc1ccc(CNC(=O)C2CCN(S(=O)(=O)c3cnc[nH]3)CC2)cc1 was read as CYP2C19 inhib 15.9, CYP2C9 inh 89.7*, Cav3 T inh 0.573, CYP2C19 activ 0.8 and CYP2C9 act 0.1.
Screening COC(=O)c1ccccc1NC(=O)N1CCN(C(=O)c2ccco2)CC1 returned CYP2C19 inhib 52.1*, CYP2C9 inh 1.0, CYP2C19 activ 0.5 and CYP2C9 act 1.
c1ccc(-c2cnc(CSc3nnc4ccccn34)o2)cc1 was read as CYP2C19 inhib 70.5*, CYP2C9 inh 30.7, Cav3 T inh 1.44, CYP2C19 activ 0.3 and CYP2C9 act 0.7.
Screening COc1cc2c(cc1NC(=O)c1cc(-c3cccnc3)nc3ccc(C)cc13)oc1ccccc12 returned CYP2C19 inhib 31.4, CYP2C9 inh 75.3*, Cav3 T inh -2.58, CYP2C19 activ 0.7 and CYP2C9 act 0.2.
CCS(=O)(=O)N1Cc2ccccc2CC1C(=O)N1CCN(c2cccc(C)c2C)CC1 (centres undefined) was read as CYP2C19 inhib 63.8*, CYP2C9 inh 58.4*, CYP2C19 activ 0.4 and CYP2C9 act 0.4.
Screening COc1cccc(O[C@@H]2O[C@@H]3COC(C)(C)O[C@H]3[C@H](O)[C@H]2NC(C)=O)c1 returned Cav3 T inh -0.0329.
`COc1ccc(NS(=O)(=O)c2ccc(NS(C)(=O)=O)cc2)cc1` gave CYP2C19 inhib 16.6, CYP2C9 inh 16.0, Cav3 T inh -0.371, CYP2C19 activ 0.8 and CYP2C9 act 0.8.
O=C(Nc1nnc(-c2ccc3c(c2)CCCC3)o1)C1COc2ccccc2O1 (centres undefined) was read as CYP2C19 inhib 3.8, CYP2C9 inh 9.1, Cav3 T inh -4.88*, CYP2C19 activ 1 and CYP2C9 act 0.9.
For O=C(O)C1CCC(=O)N1Cc1ccccc1Cl (centres undefined) the results were CYP2C19 inhib 4.4, CYP2C9 inh 11.4, Cav3 T inh 0.491, CYP2C19 activ 1 and CYP2C9 act 0.9.
`O=C(c1cc2ccccc2oc1=O)N1CCN(Cc2ccc3c(c2)OCO3)CC1` gave CYP2C19 inhib 23.5, CYP2C9 inh -19.7, CYP2C19 activ 0.8 and CYP2C9 act 1.2.
`O=C(Nc1ccccc1)c1nnsc1S(=O)c1ccc(Cl)cc1` (centres undefined) gave CYP2C19 inhib -5.7, CYP2C9 inh 64.1*, Cav3 T inh 0.457, CYP2C19 activ 1.1 and CYP2C9 act 0.4.
